Assay outcomes as filed in PubChem BioAssay.
BAP1 block – inhibitors of BAP1 deubiquitinase, primary screen, biochemical, Ub-AMC fluorescence, kinetic | 72,000 compounds, 0.48% hits | Ubiquitin carboxyl-terminal hydrolase BAP1 (Homo sapiens), Q92560 | calls only at 20 µM | recombinant BAP1, Ub-AMC hydrolysis fluorescence kinetic; stronger effect = lower value;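 active = activity remaining at or below 50% of control, provided the compound also passes the data quality filters; inactive = the rest, including low values that fail the filters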
Autofluor 339 – intrinsic fluorescence of library compounds, ex339/em460 – biochemical, MLSMR library, data from DPM-DC assay, artefact control, profiling panel; compound autofluorescence, ex339/em460 nm, NADH buffer; stronger effect = higher value; 1 = no-compound wells, NADH background; fluorescence fold increase at 10 µM; 65,000 compounds, 5.5% hits;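 active = at 10 µM, mean starting fluorescence two-fold or more over control wells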;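 note: signal is the first read of a kinetic run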
WNV protease inh – inhibitors of WNV NS2B-NS3 protease, primary screen, biochemical, fluorogenic substrate; Genome polyprotein (West Nile virus), P06935; fluorogenic substrate Ex360/Em465; stronger effect = lower value; z-score (no concentration beside the values); 65,000 compounds, 0.18% hits; AID 577, 2007; in the data active = z-score below about -3
Abs 340nm – compound light absorbance at 340 nm, profiling panel, artefact control, biochemical, MLSMR library, data from PS, PMK, MK assays. AID 708, 2007. fold change at 10 µM. compound absorbance at 340 nm, fold over control. 65,000 tested, under 10 active;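 active = at 10 µM dose, initial 340 nm absorbance at least 2 fold that of control wells; inactive = change under 2 fold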;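 note: initial absorbance extrapolated from kinetic A340 decline of NADH oxidation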
M1 ag – M1 muscarinic receptor agonists, primary screen, CHO-M1 cells, Fluo-4 calcium, agonist mode | Muscarinic acetylcholine receptor M1 | Fluo-4 calcium fluorescence; stronger effect = higher value | B-score at 10 µM | 64,000 compounds, 3% hits;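 active = fluorescence rise, raw or as B-score row- and column-corrected plate score, outside the 99.7% band of its plate's samples, either direction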
M1 antagonist – antagonists of rat M1 muscarinic receptor; Muscarinic acetylcholine receptor M1 (Rattus norvegicus), P08482; CHO-M1 cells, Fluo-4 calcium, ACh EC80 antagonist mode; stronger effect = lower value; B-score at 10 µM; 64,000 compounds, 3.4% hits; AID 628, 2007;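 active = calcium fluorescence response, raw or row-and-column corrected B-score, differing from the plate sample mean either way at a set confidence level, mostly lower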
M1 ag confirm – rat M1 muscarinic receptor agonists, confirmation, CHO-M1 cells, Fluo-4 calcium, duplicate retest | shares compounds with M1 ag | Fluo-4 calcium fluorescence, agonist mode; actives lie on both sides | fluorescence change (max-min) at 10 µM | 1,700 compounds, 19% hits | AID 1488, 2009;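 active = fluorescence change differs from the solvent-only DMSO control mean at a set confidence level in both duplicate runs; inconclusive = differs from solvent-only control mean in just one of two runs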;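 note: an EC20 dose of acetylcholine follows compound addition during the same imaging run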
M4 ag counter – agonist activity at rat M4 receptor, confirmation, counter-screen for M1 allosteric modulator project, cell-based, agonist mode; CHO M4/Gqi5 cells, Fluo-4 calcium fluorescence; actives lie on both sides; 1,700 compounds, 9% hits; fluorescence change (max-min) at 10 µM; shares compounds with M1 ag;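 active = fluorescence change differing from the plate's solvent-only control wells at 99.7% confidence in both duplicates, whether higher or lower; inconclusive = differs from solvent controls in only one of two duplicates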
Target sequence (P08485 whole entry, looked up): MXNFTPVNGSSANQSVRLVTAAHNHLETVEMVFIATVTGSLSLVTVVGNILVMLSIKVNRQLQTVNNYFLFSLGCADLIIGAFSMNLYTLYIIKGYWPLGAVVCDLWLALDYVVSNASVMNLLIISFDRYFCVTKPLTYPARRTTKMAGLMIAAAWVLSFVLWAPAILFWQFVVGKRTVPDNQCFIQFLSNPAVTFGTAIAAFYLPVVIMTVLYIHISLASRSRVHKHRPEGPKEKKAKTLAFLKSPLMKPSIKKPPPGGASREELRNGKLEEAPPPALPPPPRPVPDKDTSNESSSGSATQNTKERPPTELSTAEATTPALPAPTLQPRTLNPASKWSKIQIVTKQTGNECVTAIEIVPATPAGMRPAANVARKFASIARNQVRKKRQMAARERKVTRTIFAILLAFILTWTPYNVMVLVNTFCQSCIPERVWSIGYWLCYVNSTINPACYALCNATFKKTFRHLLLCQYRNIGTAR
Each line names hits and unclear results; the compound was inactive in the other large screens (follow-up assays come after a bar, where shown). An excerpt weighted towards active compounds, which were near 9.7% of everything screened.

Cn1c(C(=O)NCc2cccs2)cc2c(=O)n(C)c3ccccc3c21	none
O=C(CN1CCN(S(=O)(=O)c2cc(Cl)ccc2Cl)CC1)Nc1ccc2c(c1)OCCO2	M1 ag 4.1 | M1 ag confirm -31 | M4 ag counter inconclusive
Cn1c(=O)c2nc(NCc3ccccc3)cnc2n(C)c1=O	Autofluor 339 3.9, M1 ag 10 | M1 ag confirm 203 | M4 ag counter 166
COC(=O)c1ccccc1NC(=O)Cn1cc(Br)cn1	none
O=C(O)c1c[nH]c2ccc(S(=O)(=O)N3CCOCC3)cc12	none
Oc1ccc2cccnc2c1	M1 ag 15 | M1 ag confirm 112 | M4 ag counter inactive
CC1(C)Cc2c(c(N3CCCC3)nc3sc4c(N5CCN(CCO)CC5)ncnc4c23)CO1	none (no result: BAP1 block)
COCCOC(=O)C1=C(C)NC(=O)NC1c1ccc(OC(=O)c2ccco2)c(OC)c1 (stereo not given)	M1 ag 6.8 | M1 ag confirm inactive | M4 ag counter inactive
COc1ccc(C(=O)Nc2ccccc2C(=O)NCc2ccco2)cc1OC	M1 ag 6.6 | M1 ag confirm inactive | M4 ag counter inactive
COc1ccc(C2=NOC(C(=O)N3CCN(c4ccccc4OC)CC3)C2)cc1 (stereo not given)	M1 ag 2.6 | M1 ag confirm inactive | M4 ag counter inconclusive
CCNc1oc(COc2ccccc2F)nc1C#N	none
COC(=O)c1sc(-c2ccccc2)cc1NC(=O)c1ccc(S(=O)(=O)N2CC(C)OC(C)C2)cc1 (stereo not given)	none (no result: Autofluor 339, WNV protease inh, Abs 340nm, M1 ag, M1 antagonist)
Cc1ccc(S(=O)(=O)c2cccc(S(=O)(=O)N3CCCC3)c2)cc1S(=O)(=O)N1CCCC1	M1 ag 4.2, M1 antagonist -6.4 (no result: BAP1 block) | M1 ag confirm inactive | M4 ag counter inconclusive
COc1ccc(-c2noc(-c3ccccc3C(=O)NCc3ccco3)n2)cc1OC	M1 ag 4.7 | M1 ag confirm inactive | M4 ag counter inactive
COc1ccccc1-c1cc(C(F)(F)F)nc(S(=O)(=O)CCCC(=O)NC(C)C)n1	none
COc1ccc(-n2c(C)nc3c(cnn3-c3ccc(Cl)cc3)c2=O)cc1	M1 ag 4.1 | M1 ag confirm inactive | M4 ag counter inactive
CC(=O)NC(CCS(C)(=O)=O)C(=O)Nc1ccc(Cl)c(Cl)c1 (stereo not given)	M1 ag 2.9 | M1 ag confirm inactive | M4 ag counter inactive
CCC(=O)N1CCN(c2ccccc2NC(=O)COc2ccccc2Cl)CC1	M1 ag 4.3 | M1 ag confirm inconclusive | M4 ag counter inactive
COc1cccc(OCCn2cc(C(=O)c3ccco3)c3ccccc32)c1	M1 ag 5 (not shown: BAP1 block) | M1 ag confirm inactive | M4 ag counter inactive
O=C(CN1CCCCC1)Nc1ccc(F)c(Cl)c1	none (no result: BAP1 block)
COc1ccc(C(=O)N2CCCCC2)cc1S(=O)(=O)Nc1cccc(Br)c1	none (no result: Autofluor 339, WNV protease inh, Abs 340nm, M1 ag, M1 antagonist)
COc1ccc(CN(Cc2cc3cccc(C)c3[nH]c2=O)C(=O)N(C)C)cc1	M1 ag 3.5 | M1 ag confirm inactive | M4 ag counter inactive
COc1cc(OC)cc(C(=O)Nc2ccccc2-c2nc3ccccc3[nH]2)c1	none (no result: Autofluor 339, WNV protease inh, Abs 340nm, M1 ag, M1 antagonist)
Cc1ccc(C)c(N2CCN(C(=O)CN(C)S(=O)(=O)c3ccc4c(c3)CCC(=O)N4)CC2)c1	M1 ag 2.3 | M1 ag confirm inconclusive | M4 ag counter inactive
CC(C)c1nc(NCCN2CCOCC2)c(C#N)c2c1COC(C)(C)C2	none (not shown: BAP1 block)
O=c1cc(CSc2nnnn2-c2ccccc2)nc2scc(-c3ccccc3)n12	none
COc1cccc(N2CCN(c3c4c(nc5ncnn35)CCC4)CC2)c1	M1 ag 6.7 | M1 ag confirm inactive | M4 ag counter inactive
CSc1nc2c(c(=O)[nH]1)C(c1cccs1)C1=C(CCCC1=O)N2 (stereo not given)	none (no result: BAP1 block)
Cc1ccccc1N1OC2C(=O)N(c3ccc(F)cc3)C(=O)C2C1c1ccccn1 (stereo not given)	M1 ag 13 | M1 ag confirm inactive | M4 ag counter inactive
CC(=O)Nc1ccc(S(=O)(=O)NC2CCC(C(=O)O)CC2)cc1 (stereo not given)	none (no result: Autofluor 339, WNV protease inh, Abs 340nm, M1 ag, M1 antagonist)
O=C(Nc1ccc(Cl)cc1)c1cc(S(=O)(=O)N2CCOCC2)ccc1Cl	none (no result: Autofluor 339, WNV protease inh, Abs 340nm, M1 ag, M1 antagonist)
COc1ccc(NC(=O)CC2C(=O)N(C)C(=S)N2CCc2ccc(Cl)cc2)cc1 (stereo not given)	none (no result: Autofluor 339, WNV protease inh, Abs 340nm, M1 ag, M1 antagonist)
COc1ccccc1CCn1cnc2c3cc(C)ccc3n(C)c2c1=O	Autofluor 339 3.3, M1 ag 1.8 | M1 ag confirm inconclusive | M4 ag counter inactive
CC1CCC(C(=O)Oc2ccc(Br)cc2)CC1 (stereo not given)	none (no result: Autofluor 339, WNV protease inh, Abs 340nm, M1 ag, M1 antagonist)
Cc1ccc(NC(=O)N(Cc2ccc3c(c2)OCO3)Cc2cc3cc4c(cc3[nH]c2=O)OCCO4)cc1	none (not shown: BAP1 block)
CCOC(=O)N1CCN(C(=O)c2ccc3c(=O)n(Cc4ccccc4)c(=S)[nH]c3c2)CC1	M1 ag 4.6 | M1 ag confirm inconclusive | M4 ag counter inconclusive
CCOC(=O)c1ccc(NC(=O)c2nn(CC)cc2Br)cc1	none
CCOC(=O)c1[nH]c2ccc(Br)cc2c1NC(=O)CCN1CCN(C(=O)OCC)CC1	none
O=C(NCc1ccco1)c1cccc2ccccc12	M1 ag 11 | M1 ag confirm inactive | M4 ag counter inactive
CCOC(=O)c1cc2c(=O)n3cccc(C)c3nc2n(Cc2ccco2)c1=NC(=O)c1cccnc1	Autofluor 339 2.2, M1 ag 40 | M1 ag confirm 180 | M4 ag counter inactive
COc1ccc([N+](=O)[O-])cc1NC(=O)c1ccccc1Cl	none (no result: Autofluor 339, WNV protease inh, Abs 340nm, M1 ag, M1 antagonist)
CCOC(=O)c1cc(CC)sc1NC(=O)c1ccc(N2CCN(CC)CC2)c([N+](=O)[O-])c1	none (no result: Autofluor 339, WNV protease inh, Abs 340nm, M1 ag, M1 antagonist)
COc1cccc(C(c2nnnn2Cc2ccccc2)N2CCN(C3CCCC3)CC2)c1OC (stereo not given)	M1 ag 2.8, M1 antagonist -1.7 | M1 ag confirm inactive | M4 ag counter inactive
